This passage reports percent growth results from the supplement of paper PMC5940239.

SMILES strings stand for the structures. Unmarked numbers belong to inactive results.

This assay deals with Madurella mycetomatis MM55. The experiment in a line: percent growth relative to solvent control; higher = less inhibition, active = 20 or less. The settings on record: 100 µM; 7 days.
Turning to `Cc1cc2ccccc2n1CC(=O)N1CC(C(=O)N2CCCCC2)Oc2ccccc21` (stereo not drawn), the percent growth is 82.1%. Take `NCCC(O)C(=O)N[C@@H]1C[C@H](N)[C@@H](OC2O[C@H](CN)[C@@H](O)[C@H](O)[C@H]2O)[C@H](O)C1OC1O[C@H](CO)[C@@H](O)[C@H](N)[C@H]1O` (stereo partly drawn): the percent growth was 102%.

`Cc1ccc(S(=O)(=O)Nc2ccc(CN3CCN(C(=O)c4cccc(C#N)c4)CC3)cc2)cc1`: the percent growth is 90.9%.

Consider `OCCc1ccc(Nc2nccc(-c3nnc4ccccn34)n2)cc1`, for which the percent growth is 88.7%. With `O=C(Cn1ccnc1[N+](=O)[O-])NCc1ccccc1`, the percent growth was 129%. In the case of `O=C(Nc1ccnc(-c2cccnc2)n1)c1cc(C(F)(F)F)cc(C(F)(F)F)c1`, the percent growth is 169%.

As to `Cc1ccc2[nH]c3c(NCCN(C)C)ncnc3c2c1`, the percent growth was 94.1%. For the compound `CCc1nc2ccc(Cl)cn2c1C(=O)NCc1ccc(N2CCC(c3ccc(OC(F)(F)F)cc3)CC2)cc1`, the percent growth is 126%. Consider `Cc1ccc(Oc2ccc(NC(=O)CNc3ccccc3N3CCCC3=O)cc2)cc1`, for which the percent growth was 107%.

As for `OC[C@H]1O[C@@H](n2c3ccc(Cl)cc3c3c(-c4cc5ccccc5o4)ncnc32)C(O)[C@H]1O` (stereo partly drawn), the percent growth is 121%. For the compound `COc1ccc2nccc(NC(=O)C3CCN(CCc4ccc(Cl)cc4)CC3)c2n1`, the percent growth was 48.8%. Consider `CC(C(=O)Nc1ccc2oc(-c3ccncc3)nc2c1)c1ccccc1` (stereo not drawn), for which the percent growth was 77%.

For the compound `CC1(C)Cc2c(c(N3CCOCC3)nc3snc(Br)c23)CO1`, the percent growth is 78.9%. With `O=S(=O)(c1ccc(Cl)cc1)N1CCN(C(=S)NCc2ccco2)CC1`, the percent growth is 151%. The value for `COc1ccc(-c2cnc3ccc(NCc4ccc(S(N)(=O)=O)cc4)nn23)cn1` was 86.7%. Take `COc1ccc(C2(C(=O)Nc3ccc(Br)cc3)CCCC2)cc1`: the percent growth is 56.2%. For the compound `COC(=O)c1c(NC(=O)c2cc3ccccc3oc2=O)sc2c1CCN(Cc1ccccc1)C2`, the percent growth was 111%. As to `O=C(NCCN1CCCC1)c1cc(NCCN2CCOCC2)nc2ccc(Cl)cc12`, the percent growth is 85.5%. On to `Cc1cc(C(=O)Nc2ccc(-c3ccccc3)cc2)no1`, for which the percent growth was 199%. As for `CC(C)(C)c1cnc(NC(=O)c2ccccc2O)s1`, the percent growth is 99.3%. As for `Cc1nnc(NC(=O)c2cn(-c3ccccc3)nc2-c2ccccc2C)o1`, the percent growth is 92.6%.

`Cc1[nH]c2cc(F)cc(F)c2c(=O)c1-c1ccc(Oc2ccc(OC(F)(F)F)cc2)cc1`: the percent growth is 95.7%. With `Cc1cc(Nc2ccc(C(F)(F)F)cc2)n2ccnc2n1`, the percent growth is 77.4%. Take `CC(C)(C)OC(=O)N1CCN(c2cc(-c3ccc(Oc4ccccc4)cc3)n[nH]2)CC1`: the percent growth was 112%. As to `CCN(CC)CCCN1CCN(C(=O)c2cccc(-c3noc(C(F)(F)F)n3)c2)CC1`, the percent growth is 118%. With `CC[C@H](CO)NCCN[C@H](CC)CO`, the percent growth is 139%. The result for `O=C(NCCc1ccn(-c2ccccc2)n1)C1CCCCC1` reads 49.1%. Regarding `NC(=O)c1cc(Br)ccc1OCCOc1ccccc1`, the percent growth was 92.8%.

In the case of `CC(C)N=c1cc2n(-c3ccc(Cl)cc3)c3ccccc3nc-2cc1Nc1ccc(Cl)cc1`, the percent growth was 105%. For the compound `N#Cc1nc(-c2ccccc2F)oc1NCCc1ccccc1`, the percent growth is 56.7%. The result for `Cn1ccnc1CNCCS(=O)(=O)c1cccc(Nc2ccc(-c3cccc(F)c3)cn2)c1` reads 65.7%. In the case of `Cc1cc(Cl)ccc1NC(=O)CCc1ccc(S(=O)(=O)NCC(C)C)cc1`, the percent growth is 91.1%. For `CC(C)C(C(=O)Nc1ccc(S(=O)(=O)N(C)C)cc1)c1ccc(Cl)cc1` (stereo not drawn), the percent growth was 121%. As to `Cc1nc2ccccn2c1C(=O)NCc1ccc(Cl)cc1`, the percent growth is 33.1%. On to `Nc1nc(N)c2c3c(sc2n1)CN(Cc1ccccc1)CC3`, for which the percent growth was 88%. Take `CC(C(=O)N1CCCC1)N1CCN(S(=O)(=O)c2ccc(C(C)(C)C)cc2)CC1` (stereo not drawn): the percent growth was 89.9%. As to `COc1cc(OC)cc(C(=O)NCC2Cc3cc(Cl)cc(-c4ccncc4)c3O2)c1` (stereo not drawn), the percent growth was 55.9%.

With `FC(F)(F)c1cccc(-c2nc3c(NCc4ccncc4)nccc3[nH]2)c1`, the percent growth was 72.4%.
